The source made the active and inactive calls. The calls were made as follows, unless noted: active = hit-call score of the fitted dose curve at least 0.9, where 1 is the maximum; inactive = score below 0.9.

Read-out in test [1]: Transforming Growth Factor (TGFB1), TGFB1 (gene 7040)
The test is described as follows: LTEA_HepaRG_TGFB1: Life Technologies and Expression Analysis (LTEA) Assay for Transforming Growth Factor (TGFB1) Transporter using HepaRG (AID 2283533). The settings on record: mRNA level, 48 h; actives raise or lower the signal. The gist of the method: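 HepaRG, 48 h post-plating, switched to serum-free induction medium; chemicals 100 uM top, half-log, 8 pts, 0.5% DMSO, dup; 48 h exposure; RNA → Fluidigm TaqMan qRT-PCR; norm ACTB/GAPDH/POLR2A; bidirectional fit vs DMSO.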

Read-out in the next test: TIMP1, TIMP1 (gene 7076)
The test can be described thus: LTEA_HepaRG_TIMP1: Life Technologies and Expression Analysis (LTEA) Assay for TIMP1 using HepaRG (AID 2283534).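 As to outcome: TaqMan qRT-PCR signal normalized to ACTB GAPDH and POLR2A housekeeping genes.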 The settings on record: mRNA level, 48 h; actives raise or lower the signal. An outline of the steps: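 Readout is TIMP1 mRNA level measured by qRT-PCR and normalized to three housekeeping genes. Human HepaRG cells were treated for 48 h in duplicate at eight concentrations up to 100 uM (0.5% DMSO); gain or loss fitted against DMSO.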

Read-out in test [2]: Tumor necrosis factor receptor 1 (TNFRSF1A), TNFRSF1A (gene 7132)
The test is described as follows: LTEA_HepaRG_TNFRSF1A: Life Technologies and Expression Analysis (LTEA) Assay for Tumor necrosis factor receptor 1 (TNFRSF1A) using HepaRG (AID 2283535). The settings on record: mRNA level, 48 h; actives raise or lower the signal. The gist of the method: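 Read-out is TNFRSF1A transcript level by TaqMan qRT-PCR, normalized to three housekeeping genes, scored as gain or loss of signal versus 0.5% DMSO. Human HepaRG cells received test chemicals for 48 h at up to 100 uM (half-log series).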

Read-out in test [3]: Thyroid Hormone Responsive (THRSP), THRSP (gene 7069)
The test is described as follows: LTEA_HepaRG_THRSP: Life Technologies and Expression Analysis (LTEA) Assay for Thyroid Hormone Responsive (THRSP) using HepaRG (AID 2283536). The settings on record: mRNA level, 48 h; actives raise or lower the signal. An outline of the steps: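 THRSP transcript quantified by Fluidigm qRT-PCR against three housekeeping genes after 48 h chemical exposure of HepaRG cells in serum-free induction medium; eight-point half-log series, top 100 uM, 0.5% DMSO vehicle, duplicate wells.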

Read-out in test [4]: Cellular tumor antigen p53 (Homo sapiens) (UniProt P04637)
The test can be described thus: LTEA_HepaRG_TP53: Life Technologies and Expression Analysis (LTEA) Assay for Tumor Protein P53 (TP53) using HepaRG (AID 2283537). Particulars: mRNA level, 48 h; actives raise or lower the signal. The gist of the method: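 HepaRG, 48 h exposure, top 100 uM, half-log 8-point, 0.5% DMSO vehicle, duplicates. Read: TP53 mRNA by TaqMan qRT-PCR, normalised to ACTB/GAPDH/POLR2A; bidirectional fit vs DMSO.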

Read-out in test [5]: UDP glucuronosyltransferase (UGT1A1), UGT1A1 (gene 54658)
The test is described as follows: LTEA_HepaRG_UGT1A1: Life Technologies and Expression Analysis (LTEA) Assay for UDP glucuronosyltransferase (UGT1A1) using HepaRG (AID 2283538). The settings on record: mRNA level, 48 h; actives raise or lower the signal. An outline of the steps: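 HepaRG, 48 h chemical exposure (top 100 uM, half-log 8-pt, 0.5% DMSO vehicle), duplicate wells; qRT-PCR (TaqMan, Fluidigm array) for UGT1A1 mRNA, housekeeping-normalized; bidirectional curve fit vs DMSO baseline.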

Read-out in test [6]: UDP glucuronosyltransferase (UGT1A6), UGT1A6 (gene 54578)
The test can be described thus: LTEA_HepaRG_UGT1A6: Life Technologies and Expression Analysis (LTEA) Assay for UDP glucuronosyltransferase (UGT1A6) using HepaRG (AID 2283539). Particulars: mRNA level, 48 h; actives raise or lower the signal. The gist of the method:
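HepaRG, 48 h post-plating switch to serum-free induction medium; chemical 48 h, 100 uM top, half-log x8, duplicate, 0.5% DMSO. Phenobarbital 1mM induction control. UGT1A6 mRNA by TaqMan qRT-PCR; gain/loss fit vs DMSO.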

Read-out in test [7]: X-box binding protein 1 (XBP1), XBP1 (gene 7494)
The test is described as follows: LTEA_HepaRG_XBP1: Life Technologies and Expression Analysis (LTEA) Assay for X-box binding protein 1 (XBP1) using HepaRG (AID 2283540). Particulars: mRNA level, 48 h; actives raise or lower the signal. An outline of the steps: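 Transcript levels of XBP1, measured by qRT-PCR and normalised to three housekeeping genes, were fitted bidirectionally relative to 0.5% DMSO controls. Human HepaRG cells received eight-point half-log dilutions from 100 uM for 48 h.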

Test [8] in a line: LTEA_HepaRG_LDH_cytotoxicity: Cytotoxicity Assessment in the Life Technologies and Expression Analysis (LTEA) Assay (AID 2283563; active = hit-call score of the fitted dose curve at least 0.9, where 1 is the maximum;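 as to AC50: LDH activity released into spent culture medium as a marker of cell death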). The gist of the method:
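Cells were thawed and plated for 48 h. Medium was then replaced with serum-free induction medium. Chemicals (8 half-log points, maximum 100 uM, 0.5% DMSO) were added in duplicate for 48 h, after which spent medium was assayed for LDH.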

Cellular tumor antigen p53 (Homo sapiens), sequence (P04637 whole entry, looked up): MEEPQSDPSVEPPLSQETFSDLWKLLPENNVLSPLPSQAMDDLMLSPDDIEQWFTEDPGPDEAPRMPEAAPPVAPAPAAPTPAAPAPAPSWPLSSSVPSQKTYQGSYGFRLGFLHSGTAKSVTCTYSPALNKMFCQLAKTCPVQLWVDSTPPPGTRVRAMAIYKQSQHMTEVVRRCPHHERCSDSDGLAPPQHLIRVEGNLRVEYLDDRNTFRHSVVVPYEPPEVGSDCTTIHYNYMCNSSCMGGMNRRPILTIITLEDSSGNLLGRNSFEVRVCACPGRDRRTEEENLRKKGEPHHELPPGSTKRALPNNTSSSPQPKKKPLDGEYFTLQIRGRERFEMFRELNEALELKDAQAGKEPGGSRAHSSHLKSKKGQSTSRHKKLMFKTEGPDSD

For `CCCCCCCCCCCCCCCO`, the outcome in test [1] was “inactive”; with TIMP1, TIMP1 (gene 7076), “inactive”; in test [2], “inactive”; in test [3], “inactive”; in test [4], “inactive”; in [5] it was “inactive”. Further, the result in [6], in test [7] and in [8] was inactive.
In the case of `CC/C(=C\C(=N/O)C(N)=O)C(C)[N+](=O)[O-]` (stereo not given), the outcome in test [1] is “inactive”; with TIMP1, TIMP1 (gene 7076), “inactive”; in test [2], “inactive”; in test [3], “inactive”; in test [4] it was “inactive”; in test [5], “inactive”. For the same molecule, the molecule was classed as inactive in [6], in test [7] and in test [8].
As for `Nc1cccc(N)c1`, the outcome was “inactive” in test [1]; “inactive” with TIMP1, TIMP1 (gene 7076); “inactive” in test [2]; “inactive” in [3]; “inactive” in [4]; “inactive” in test [5]. The molecule was classed as inactive in test [6], in [7] and in test [8].
Turning to `Clc1nc(Cl)c(Cl)c(Cl)c1Cl`, the outcome was “inactive” in [1]; “inactive” with TIMP1, TIMP1 (gene 7076); “inactive” in [2]; “inactive” in [3]; “inactive” in test [4]; “inactive” in test [5]. The molecule was called inactive in [6], in test [7] and in [8].
On to `CC1(C)C(=O)N(Br)C(=O)N1Br`, for which the outcome was “inactive” in test [1]; “inactive” in the test with TIMP1, TIMP1 (gene 7076); “inactive” in test [2]; “inactive” in test [3]; “inactive” in [4]; “inactive” in test [6]. The outcome in test [7] and in [8] was inactive. Moreover, the AC50 (commonly the midpoint of the concentration-response curve, whichever way the signal moves) in test [5] is 21.4 µM (active).
Turning to `COCCOc1cc2cc(C(=O)NC3CCN(C(C)C)CC3)n(CC(=O)Nc3ccc(Cl)cn3)c2cn1`, the outcome in test [1], in test [2], in test [4] and in test [6] was inactive. Besides, the AC50 with TIMP1, TIMP1 (gene 7076) was 18.2 µM (active); in test [3] it was 51.5 µM (active); in test [5], 82.2 µM (active); in test [7], 12.1 µM (active); in test [8], 59.3 µM (active).
On to `CCCCCCc1ccc(O)cc1O`, for which the outcome in [1] is “inactive”; in the test with TIMP1, TIMP1 (gene 7076), “inactive”; in [2], “inactive”; in test [3], “inactive”; in [4], “inactive”; in [5] it was “inactive”. For the same molecule, the call in [6] and in [7] was inactive. In addition, the AC50 in test [8] was 77.7 µM (active).
Turning to `Cc1ccc(C)c(O)c1`, the outcome is “inactive” in test [1]; “inactive” with TIMP1, TIMP1 (gene 7076); “inactive” in [2]; “inactive” in [3]; “inactive” in [4]; “inactive” in [5]. In addition, the outcome in test [6], in test [7] and in test [8] was inactive.
For the molecule `CC(C)=CCCC(C)CCO` (stereo not given), the outcome was “inactive” in [1]; “inactive” in the test with TIMP1, TIMP1 (gene 7076); “inactive” in [2]; “inactive” in test [3]; “inactive” in [4]; “inactive” in test [5]. Also, the molecule was classed as inactive in test [6], in [7] and in test [8].
For `O=C(CCCCCCCCc1cccnc1)N1CCC(C=C(c2ccccc2)c2ccccc2)CC1`, the call in [1] was inactive. Also, the AC50 with TIMP1, TIMP1 (gene 7076) is 78.7 µM (active); in test [2] it was 79.2 µM (active); in test [3], 18.8 µM (active); in test [4] it was 22.9 µM (active); in [5] it was 32.9 µM (active); in [6], 33.6 µM (active). The values for the AC50 in [7] and in test [8] were 30.9 µM (active) and 36.8 µM (active), respectively.

The values above are taken from PubChem BioAssay (EPA / NIEHS).
